Test results taken from PubChem BioAssay (NCATS).
Records with an inconclusive call do not appear. The source made the active and inactive calls. Calls come from the whole dose curve; as a rule, active = well fitted curve in the direction sought with a large enough effect; inconclusive = small, poorly fitted or top-dose-only effect, or another doubt; inactive = no such curve, though single readings can be large; an effect the other way counts as inactive or inconclusive.

Experiments:
[1] = qHTS of pediatric cancer cell lines to identify multiple opportunities for drug repurposing: Primary screen for BT-12 cells (AID 1347101); note: nearly all actives have a fitted effect of over 25% in size
In short: (§1)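 Cells (500-1,000/well) rested 5 h, then received compounds for 48 h; metabolically active cells were measured by CellTiter-Glo luminescence. Final concentrations spanned up to 46 µM (MIPE, 11-point) or 0.59 nM-46 µM (NPC, 8-point) in primary screens, 11-point in follow-ups.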

[2] = qHTS of pediatric cancer cell lines to identify multiple opportunities for drug repurposing: Primary screen for Rh18 cells (AID 1347102); note: nearly all actives have a fitted effect of over 65% in size
In short: as §1

[3] = qHTS of pediatric cancer cell lines to identify multiple opportunities for drug repurposing: Primary screen for MG 63 (6-TG R) cells (AID 1347105); note: nearly all actives have a fitted effect of over 50% in size
In short: (§2)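 Viability was measured as metabolically active cells after 48 hours of treatment, read by CellTiter-Glo luminescence. Compounds were tested at multiple final concentrations, giving concentration-response curves.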

[4] = qHTS of pediatric cancer cell lines to identify multiple opportunities for drug repurposing: Primary screen for Rh30 cells (AID 1347107); note: nearly all actives have a fitted effect of over 75% in size
In short: as §1

[5] = qHTS of pediatric cancer cell lines to identify multiple opportunities for drug repurposing: Primary screen for Rh41 cells (AID 1347108); note: nearly all actives have a fitted effect of over 70% in size
In short: as §2

[6] = qHTS of pediatric cancer cell lines to identify multiple opportunities for drug repurposing: Primary screen for OHS-50 cells (AID 1347103); note: nearly all actives have a fitted effect of over 40% in size
In short: as §1

[7] = qHTS of pediatric cancer cell lines to identify multiple opportunities for drug repurposing: Primary screen for RD cells (AID 1347104); note: nearly all actives have a fitted effect of over 55% in size
In short: as §2

[8] = qHTS of pediatric cancer cell lines to identify multiple opportunities for drug repurposing: Primary screen for control Hh wild type fibroblast cells (AID 1347106); note: nearly all actives have a fitted effect of over 55% in size
In short: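 Cells (500-1,000/well) in growth media were settled 5 h at 37 degrees C, then given compounds for 48 h. Viability was read as CellTiter-Glo luminescence. Primary runs used MIPE at 11 points (0.78 nM-46 µM) and NPC at 8 points (0.59 nM-46 µM); follow-ups used 11 points.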

[9] = qHTS of pediatric cancer cell lines to identify multiple opportunities for drug repurposing: Confirmatory screen for NB1643 cells (AID 1347109); note: nearly all actives have a fitted effect of over 45% in size
In short: as §1

[10] = qHTS of pediatric cancer cell lines to identify multiple opportunities for drug repurposing: Confirmatory screen for A673 cells (AID 1347110);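 note: cells exposed to compound for 48 h before the viability read; nearly all actives have a fitted effect of over 65% in size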
In short: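 A673 cells seeded at 500-1,000 cells/well, rested 5 h, then dosed; primary MIPE 11-point (0.78 nM to 46 µM), NPC (0.59 nM to 46 µM); confirmatory 11-point. CellTiter-Glo luminescence after 48 h.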

Measured: Potency
Potency is the fitted concentration of half-maximal effect.

O=C(O)Cc1cccc2ccccc12
inactive: [1] | [2] | [3] | [4] | [5]

C[N+]1(C)[C@@H]2CC(OC(=O)[C@H](CO)c3ccccc3)C[C@H]1[C@H]1O[C@@H]12 (some centres not stated)
inactive: [1] | [6] | [7] | [3] | [8] | [4] | [5]

NC(=O)c1cccc2[nH]c(-c3ccc([C@H]4CCCN4)cc3F)nc12
inactive: [1] | [2] | [8] | [4] | [5]

Nc1ncnc2c1nc(Cl)n2[C@@H]1O[C@H](CO)[C@@H](O)[C@@H]1O
active: [6] 15.3 µM | [7] 29.6 µM | [3] 29.6 µM | [8] 23.5 µM
inactive: [1]

O=c1cc(-c2ccccc2)oc2cc(O)cc(O)c12
inactive: [1] | [6] | [7] | [3] | [8] | [4]

O=C(O)c1ccc(-c2c[nH]c3ncc(-c4ccccc4)cc23)cc1C1CCCC1
inactive: [1] | [2] | [8] | [4] | [5] | [9] | [10]

NS(=O)(=O)c1cccc2c1C(=O)c1cccc(O)c1C2=O
active: [1] 0.273 µM | [2] 0.743 µM | [7] 0.526 µM | [3] 2.35 µM | [4] 2.35 µM | [5] 0.935 µM | [9] 2.93 µM | [10] 2.33 µM

Cn1cc(C=C2C(=O)Nc3cccnc32)c2ccccc21
inactive: [1] | [2] | [8] | [4] | [5]

C[C@@H]1CCN(C(=O)CC#N)C[C@H]1N(C)c1ncnc2[nH]ccc12
inactive: [1] | [2] | [4]

CC(C)=CC[C@@H](O)C1=CC(=O)c2c(O)ccc(O)c2C1=O
active: [1] 17.2 µM | [6] 10.9 µM | [7] 26.4 µM

CCN(CC)CCOc1ccc(C(=C(Cl)c2ccccc2)c2ccccc2)cc1
inactive: [1] | [2] | [3] | [4] | [5]

CC(=O)O[C@]1(C(C)=O)CC[C@@H]2[C@@H]3C[C@H](C)C4=CC(=O)CC[C@]4(C)[C@H]3CC[C@@]21C
active: [1] 24.3 µM | [6] 24.3 µM

CCn1cc(C(=O)O)c(=O)c2ccc(C)nc21
inactive: [1] | [6] | [7] | [3] | [8] | [4] | [5]

Clc1ccc(-c2nc3sccn3c2C=NOCc2ccc(Cl)c(Cl)c2)cc1
inactive: [1] | [6] | [8] | [4]

COc1ccc(-c2coc3cc(O)ccc3c2=O)cc1
inactive: [1] | [6] | [3] | [8] | [4] | [5]

COc1cc(Nc2ncc(F)c(Nc3ccc4c(n3)NC(=O)C(C)(C)O4)n2)cc(OC)c1OC
inactive: [1] | [8]
active: [6] 0.544 µM | [5] 2.35 µM

CC(=O)O[C@]1(C(C)=O)CC[C@H]2[C@@H]3C=C(Cl)C4=CC(=O)[C@@H]5C[C@@H]5[C@]4(C)[C@H]3CC[C@@]21C
inactive: [3] | [8]
active: [1] 12.3 µM | [6] 34.7 µM | [5] 18.8 µM

C[C@H]1[C@H](NC(=O)C(=NOC(C)(C)C(=O)O)c2csc(N)n2)C(=O)N1S(=O)(=O)O
inactive: [1] | [6] | [7] | [3] | [4] | [5]

N#CC(=C(N)Sc1ccccc1N)C(C#N)=C(N)Sc1ccccc1N
inactive: [8]
active: [1] 13.7 µM | [6] 27.3 µM | [7] 5.26 µM | [5] 18.7 µM

COCCOC(=O)C1=C(C)NC2=C(C(=O)CC(c3ccccc3OC)C2)C1c1cccc(O)c1 (configuration not stated)
active: [7] 18.7 µM | [3] 14.8 µM
inactive: [1] | [8]

CCOC1OC(=O)C[C@H]1NC(=O)[C@@H]1CCCN1C(=O)[C@@H](NC(=O)c1ccc(N)c(Cl)c1)C(C)(C)C (some centres not stated)
inactive: [3] | [4]
active: [1] 1.37 µM | [6] 1.22 µM

Oc1ccc(C2=Cc3ccc(O)cc3OC2)cc1
inactive: [3] | [8]
active: [1] 4.85 µM | [7] 5.26 µM | [4] 11.8 µM | [5] 5.9 µM
